“And” between values parts separate entries of the source, which are not always exact repeats. Identical values can stand only once. This is part of a sample that, as a whole, favours compounds with a hit. Of some 83,000 tested, about 20% had one in any assay.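 A percent growth of 40 corresponds to 60% growth inhibition; 0 means no net growth; -100 means all cells died. Active threshold: below 10.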 The source made the active and inactive calls.
Columns and labels:
Experiment in all cases: NCI-60 one-dose screen, 48 h (100 = growth as untreated, 0 = no growth, -100 = all killed)
Conditions in all cases: 10 µM unless noted
[1] = test system: T-47D breast
[2] = test system: BT-549 breast
[3] = test system: MDA-MB-435 melanoma
[4] = test system: SW-620 colon
[5] = test system: MCF7 breast
[6] = test system: HCT-116 colon
[7] = test system: HCC-2998 colon
[8] = test system: KM12 colon

SMILES	growth [1]	growth [2]	growth [3]	growth [4]	growth [5]	growth [6]	growth [7]	growth [8]
O=S(=O)(NCCCNc1nccc(-c2[nH]c(-c3ccccc3)nc2-c2ccc(F)c(O)c2)n1)c1ccccc1	90.1% (inactive)	112% (inactive)	51% (inactive)	133% (inactive)	94.9% (inactive)	77.9% (inactive)	126% (inactive)	98.8% (inactive)
O=C(CSc1nc2ccccc2c(=O)n1-c1ccccc1)Nc1ccc(S(=O)(=O)Nc2nccs2)cc1	69.3% (inactive)	45.2% (inactive)	84.1% (inactive)	67.9% (inactive)	57.6% (inactive)	37.7% (inactive)	118% (inactive)	94.4% (inactive)
O=C(/C=C/c1ccc(Cl)c(Cl)c1)Nc1ncc(Cc2ccc(Cl)c(Cl)c2)s1	24.6% (inactive)	47.4% (inactive)	26.9% (inactive)	33.3% (inactive)	28.7% (inactive)	26.6% (inactive)	41.2% (inactive)	13.3% (inactive)
CCc1cc(OC(=O)N2CCN(CCC(C)(COC(C)(C)C)COC(C)(C)C)CC2)ccc1Nc1cc(-c2ccc(-n3cccn3)cc2)[nH]n1	61% (inactive)	108% (inactive)	85.3% (inactive)	94.8% (inactive)	50.1% (inactive)	66.3% (inactive)	91.5% (inactive)	85.6% (inactive)
O=C(N/N=C\c1ccc([N+](=O)[O-])cc1)c1ccc2nc(-c3ccc(Br)cc3)[nH]c2c1	9.87% (active)	6.72% (active)	23.9% (inactive)	5.34% (active)	-4.44% (active)	-37.2% (active)	5.66% (active)	11.7% (inactive)
O=C1/C(=C/C=C/c2ccco2)SC(=S)N1Cc1ccccc1	75.6% (inactive)	110% (inactive)	92.7% (inactive)	94.2% (inactive)	28.4% (inactive)	91% (inactive)	99.7% (inactive)	78.6% (inactive)
C=C(C)[C@@H]1CC[C@]2(C(=O)N3CCN(C)CC3)CC[C@]3(C)[C@H](CC[C@@H]4[C@@]5(C)CC[C@H](OP(=O)(OCC)OCC)C(C)(C)[C@@H]5CC[C@]43C)[C@@H]12	87.8% (inactive)	93.9% (inactive)	94.2% (inactive)	82% (inactive)	68.9% (inactive)	24% (inactive)	94.4% (inactive)	94.4% (inactive)
COc1ccccc1N1CCN(C2=C(Cl)C(=O)c3ncccc3C2=O)CC1	19.3% (inactive)	119% (inactive)	57.7% (inactive)	43.8% (inactive)	36.9% (inactive)	27.1% (inactive)	108% (inactive)	90.7% (inactive)
O=C1/C(=C/c2cc(F)cc(F)c2)Cc2cc3c(cc21)OCO3	47.6% (inactive)	35.4% (inactive)	-44.3% (active)	28.1% (inactive)	29% (inactive)	26.8% (inactive)	65% (inactive)	34.6% (inactive)
CCCCCCCCCC(=O)NC(C)(C)C(=O)N1CCC[C@H]1C(=O)N[C@@H](CC(C)C)C(=O)N[C@@](C)(CC)C(=O)N[C@@H](CCC(N)=O)C(=O)N[C@H](CCC(N)=O)C(=O)NC(C)(C)C(=O)NC(C)(C)C(=O)N[C@@H](CCC(N)=O)C(=O)N[C@H](CC(C)C)C(=O)N[C@H](CO)CC(C)C	-34.9% (active) and -12.9% (active)	-84.8% (active) and -76.9% (active)	-60.3% (active) and -95.4% (active)	-83.6% (active) and -50.6% (active)	-83.8% (active) and -76.9% (active)	-67.5% (active) and 1.05% (active)	-89.2% (active) and -59.5% (active)	-89.6% (active) and -89.8% (active)
CNC(=O)Nc1ccc(Nc2cc(-c3ccc(-n4cccn4)cc3)[nH]n2)c(C)c1	104% (inactive)	111% (inactive)	105% (inactive)	126% (inactive)	81.2% (inactive)	107% (inactive)	123% (inactive)	101% (inactive)
O=C(CCCCCCNC(=O)c1csc(Br)n1)NO	6.1% (active)	88.4% (inactive)	12% (inactive)	7.18% (active)	26.7% (inactive)	3.29% (active)	63% (inactive)	56.8% (inactive)
Cc1[nH]c(C(=O)Nc2ccccc2OCc2cccc(C(=O)NC3CCNC3)c2)c(Cl)c1Cl (stereo not drawn)	53.9% (inactive)	83.8% (inactive)	-53% (active)	-66.3% (active)	-73.9% (active)	-61.2% (active)	5.81% (active)	-1.67% (active)
NC1CC2(CCN(c3cnc(C(=O)Nc4cc(F)cc5cccnc45)cn3)CC2)C1	64.5% (inactive)	84.8% (inactive)	70.9% (inactive)	42.8% (inactive)	46.2% (inactive)	38.5% (inactive)	83.7% (inactive)	81.7% (inactive)
CCN(CC)c1ccc(/C=N/NC(=O)c2ccc(NS(C)(=O)=O)cc2)c(O)c1	26.3% (inactive)	11.6% (inactive)	28.8% (inactive)	36.9% (inactive)	6.08% (active)	21.7% (inactive)	38.5% (inactive)	15.2% (inactive)
Nc1cc(C(=O)N/N=C\c2ccc(OC(F)F)c(OC3CCCC3)c2)nn1CC(O)c1ccccc1 (stereo not drawn)	83.6% (inactive)	118% (inactive)	103% (inactive)	103% (inactive)	89% (inactive)	103% (inactive)	114% (inactive)	95.6% (inactive)

SMILES	growth [1]	growth [2]	growth [3]	growth [4]	growth [5]	growth [6]	growth [7]	growth [8]
Cc1ccc2c(n1)C(=O)C(Cl)=C(Nc1ccccc1C(=O)OC(C)(C)C)C2=O	-25.2% (active)	38.6% (inactive)	84.7% (inactive)	-28.3% (active)	-60.1% (active)	-84.6% (active)	92.3% (inactive)	99.1% (inactive)
O=C1[C@@H]2Cc3c([nH]c4ccccc34)[C@H](c3ccc(Cl)cc3)N2C(=O)CN1C1CCN(Cc2ccccc2)CC1	74.5% (inactive)	72.1% (inactive)	54.8% (inactive)	61.3% (inactive)	16.2% (inactive)	25.5% (inactive)	51.4% (inactive)	57.6% (inactive)
Cc1cc(NS(=O)(=O)c2ccc(NC(=O)CSc3nc4ccccc4c(=O)n3-c3ccccc3)cc2)no1	90% (inactive)	97.1% (inactive)	98% (inactive)	98.9% (inactive)	91.4% (inactive)	94.6% (inactive)	96.9% (inactive)	94.5% (inactive)
Cn1cc(-c2nc(N)nnc2-c2c[nH]c3ccc(Br)cc23)c2cc(F)ccc21	74.8% (inactive)	96.9% (inactive)	50.5% (inactive)	95.1% (inactive)	47.4% (inactive)	100% (inactive)	122% (inactive)	74.7% (inactive)
COc1ccc(C(C)=C(c2ccc(OCCN3CCCCCC3)cc2)c2ccc(OCCN3CCCCCC3)cc2)cc1	-32.2% (active)	13.2% (inactive)	-83.7% (active)	-50.4% (active)	-72.4% (active)	-93% (active)	-79.3% (active)	-24.8% (active)
Cc1ccc2c(n1)C(=O)C(Cl)=C(Nc1ccc(C#N)cc1)C2=O	7.98% (active)	120% (inactive)	99.5% (inactive)	-23.1% (active)	18.7% (inactive)	67.9% (inactive)	108% (inactive)	102% (inactive)
C#CCN(C)CCCOc1ccc(NC(=O)CCCCCCC(=O)NO)cc1Cl	-2.41% (active)	44.9% (inactive)	-0.594% (active)	11.7% (inactive)	13.4% (inactive)	2.96% (active)	12.9% (inactive)	24.8% (inactive)
CN1CCN(Cc2ccc(NC(=O)c3cncc(C#Cc4cnc5ccc(NCCO)nn45)c3)cc2C(F)(F)F)CC1	21.5% (inactive)	-32.2% (active)	-6.87% (active)	-13.2% (active)	-43.5% (active)	0.878% (active)	-8.28% (active)	-4.28% (active)
C/C=C/CC(C)C(O)[C@H](NC(=O)[C@@H]1CCCN1C(=O)[C@](C)(CC)NC(=O)CCCCCCCCC)C(=O)N[C@@](C)(CC)C(=O)N[C@@H](CCC(N)=O)C(=O)N[C@H](CCC(N)=O)C(=O)NC(C)(C)C(=O)NC(C)(C)C(=O)N[C@@H](CCC(N)=O)C(=O)N[C@H](CC(C)C)C(=O)N[C@H](CO)CC(C)C (stereo partly drawn)	61.9% (inactive) and -23.3% (active)	-72.4% (active)	17.4% (inactive) and -95.1% (active)	83.1% (inactive) and 14.5% (inactive)	51.9% (inactive) and -62.3% (active)	70.6% (inactive) and -7.45% (active)	32.6% (inactive) and -57.5% (active)	21.6% (inactive) and -65% (active)
COc1ccc(/C=N/NC(=O)c2c(N)nn(C)c2Nc2ccccc2)cc1	42.4% (inactive)	14% (inactive)	-31% (active)	16% (inactive)	17.6% (inactive)	15% (inactive)	59.2% (inactive)	27.8% (inactive)
C#CCN(C)CCCOc1ccc(NC(=O)CCCCCCCCC(=O)NO)cc1Cl	72.6% (inactive)	92.5% (inactive)	74.2% (inactive)	63.1% (inactive)	31.9% (inactive)	39.2% (inactive)	71.8% (inactive)	83.4% (inactive)
NS(=O)(=O)c1ccc(Nc2nc(Nc3ccccc3)nc(N3N=C(c4ccc(Cl)cc4)CC3c3ccc(Cl)cc3)n2)cc1 (stereo not drawn)	51.3% (inactive)	73.2% (inactive)	39.1% (inactive)	54.4% (inactive)	12.8% (inactive)	14.1% (inactive)	13.1% (inactive)	5.08% (active)
O=C(CCCCCCNC(=O)C(O)(O)C(F)(F)F)Nc1nc2ccccc2s1	12.1% (inactive)	13% (inactive)	4.88% (active)	4.75% (active)	9.8% (active)	2.81% (active)	-39.8% (active)	7.52% (active)
Cn1c(SCC(=O)c2ccc(Br)cc2)nc2ccccc2c1=O	78.4% (inactive)	98.9% (inactive)	103% (inactive)	102% (inactive)	51.7% (inactive)	86.1% (inactive)	108% (inactive)	98.7% (inactive)
CSc1ccc(/C(=N/N=C(N)N)c2ccc(Cl)cc2)cc1	50.5% (inactive)	-37.3% (active)	-30.1% (active)	2.54% (active)	0.167% (active)	-27.7% (active)	-68.2% (active)	5.79% (active)

— PubChem BioAssay (NCI)
